Several values for one entry are separate records, joined by “and”; a condition that tells them apart may be missing. Equal values may be shown once. Results filed as inconclusive are left out. A call without a number means that no potency is given here. Activity calls are given as the source filed them. Calls follow the shape of the dose curve; as a rule, active = well fitted curve in the direction sought with a large enough effect in the repeat runs; inconclusive = weak or mixed curves; inactive = no such curve, though single readings can be large; an effect the other way counts as inactive or inconclusive.
Potency is read from the fitted curve at half-maximal effect.

The nature of one test: qHTS assay to identify small molecule antagonists of the retinoid acid receptor (RAR) signaling pathway - cell viability counter screen (AID 1159551). Also: nearly all actives have a fitted effect of over 35% in size. The settings on record: C3RL4 cells viability, ATP luminescence (CellTiter-Glo), 6 h; series mostly up to 92.4 µM. The essentials: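 Cells (C3RL4) are plated, incubated overnight, dosed with compound in DMSO, then given retinol at 1 uM final. After 6 h at 37 C, CellTiter-Glo is added and luminescence read following 30 min at room temperature.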
On to `C[C@]12CC[C@H]3[C@@H](CCC4=CC(=O)CC[C@@H]43)[C@@H]1CC[C@@H]2OC(=O)CCc1ccco1`, for which the Potency result was “inactive”.

`CSC(C)(C)/C=N/O`: the Potency result is “inactive”.

In the case of `OCC(Br)CBr` (configuration not stated), the Potency entry is “inactive”.

Consider `O=c1c2ccccc2c(=O)c2c1cc(Cl)c1[nH]c3c([nH]c12)c(Cl)cc1c(=O)c2ccccc2c(=O)c13`, for which the Potency result was “inactive”.

On to `CC[C@]1(O)CC[C@H]2[C@@H]3CCC4=CCCC[C@@H]4[C@H]3CC[C@@]21C`, for which the Potency entry is “inactive”.

With `CCNS(=O)(=O)C(F)(F)C(F)(F)C(F)(F)C(F)(F)C(F)(F)C(F)(F)C(F)(F)C(F)(F)F`, the Potency entry was “inactive”.

Turning to `ClC(Cl)C(Cl)(Cl)Cl`, the Potency entry was “inactive”.

For the molecule `CC(=O)C(Cl)C(=O)N(C)C` (configuration not stated), the Potency entry is “inactive”.

With `CC(C)=CC1C(C(=O)OC(C#N)c2cccc(Oc3ccccc3)c2)C1(C)C` (configuration not stated), the Potency result was “inactive”.

In the case of `Nc1cc(Cl)ccc1Cl`, the Potency result was “inactive”.

In the case of `CC(=O)[O][Sn]([c]1ccccc1)([c]1ccccc1)[c]1ccccc1`, the Potency was 7.7 µM (active).

For `C[C@]12C/C(=C/O)C(=O)C[C@@H]1CC[C@@H]1[C@@H]2CC[C@@]2(C)[C@H]1CC[C@]2(C)O`, the Potency result is “inactive”.

Regarding `CN1CCc2cc3c(cc2C1O)OCO3` (configuration not stated), the Potency result is “inactive”.

`CC(=O)O.CC(=O)O.CC(=O)O.CC(=O)O.CC(=O)O.CC(=O)O.CC(=O)O.O.O.[Cr].[Cr].[Cr]`: the Potency entry is “inactive”.

As to `[Cl][Hg][c]1ccccc1`, the Potency is 17.2 µM (active).

With `C[N+]1(C)[C@@H]2CC[C@H]1CC(OC(=O)C(CO)c1ccccc1)C2` (some centres not stated), the Potency entry is “inactive”.

In the case of `O.O.O.O.O.O.O.O=S(=O)([O-])[O-].[Co+2]`, the Potency result is “inactive”.

For `CCCC[N+]1(C)CCCC1` (tested in a mixture with another compound), the Potency entry was “inactive”.

As for `CSC1=N[C@@](C)(c2ccccc2)C(=O)N1Nc1ccccc1`, the Potency result is “inactive”.

`CCOP(=O)(OCC)Oc1cc(C)nc(C(C)C)n1`: the Potency result was “inactive”.

Turning to `O=C1C[C@@H]2OCC=C3CN4CC[C@]56c7ccccc7N1[C@H]5[C@H]2[C@H]3C[C@H]46`, the Potency entry was “inactive”.

Turning to `CC(=O)[O-].CC(=O)[O-].CC(=O)[O-].[Sb+3]`, the activity change, negative = cytotoxicity was 3.99% [at 3.27 µM] (inactive).

Regarding `C=CC(=O)[O][Sn]([CH2]CCC)([CH2]CCC)[CH2]CCC`, the Potency was 6.11 µM (active).

On to `S=C=Nc1ccccc1`, for which the Potency entry was “inactive”.

Consider `Oc1ccc(Cl)c(Cl)c1`, for which the Potency entry was “inactive”.

For `N#Cc1sc2c(=O)c3ccccc3c(=O)c=2sc1C#N`, the Potency is 27.3 µM (active).

Regarding `COP(=S)(OC)Oc1ccc([N+](=O)[O-])c(C)c1`, the Potency result is “inactive”.

For `CNC(C)(C)Cc1ccccc1`, the Potency result is “inactive”.

`CCCCc1ccccc1`: the Potency entry was “inactive”.

For `CC(C)N(C(=O)SC/C(Cl)=C/Cl)C(C)C`, the Potency result is “inactive”.

Consider `Cc1ccc([N+](=O)[O-])[c]2c1[O][Hg]2`, for which the Potency is 6.68 µM (active).

Consider `ClCBr`, for which the Potency result was “inactive”.

For the molecule `CCN(CC)Cc1nccn1-c1ccc([N+](=O)[O-])cc1C(=O)c1ccccc1Cl`, the Potency result was “inactive”.

As for `C=CCBr`, the Potency entry was “inactive”.

With `Cc1cnc2c(C(=O)O)c(Cl)ccc2c1`, the Potency entry was “inactive”.

For the molecule `[O-][Cl+3]([O-])([O-])O`, the Potency result is “inactive”.

As to `O=S1OCC2C(CO1)C1(Cl)C(Cl)=C(Cl)C2(Cl)C1(Cl)Cl` (configuration not stated), the Potency is 54.5 µM (active).

Turning to `COP(=O)(OC)Oc1ccc([N+](=O)[O-])cc1`, the Potency entry was “inactive”.

Regarding `CC(O)C(=O)[O][Hg][c]1ccccc1` (configuration not stated), the Potency is 13.7 µM (active).

A further test is described as follows: qHTS assay to identify small molecule antagonists of the retinoic acid receptor (RAR) signaling pathway (AID 1159552; also: nearly all actives have a fitted effect of over 50% in size). The settings on record: C3RL4 RARE luciferase reporter, retinol-stimulated, 6 h; series mostly up to 92.4 µM. The essentials: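 Test chemicals and DMSO controls were pin-transferred onto C3RL4 cells a day after seeding; retinol (1 uM final) followed at once. Luminescent reporter output was quantified after 6 hr of co-incubation and 30 min with detection reagent.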
`C[C@]12CC[C@H]3[C@@H](CCC4=CC(=O)CC[C@@H]43)[C@@H]1CC[C@@H]2OC(=O)CCc1ccco1`: the Potency entry is “inactive”.

On to `CCNS(=O)(=O)C(F)(F)C(F)(F)C(F)(F)C(F)(F)C(F)(F)C(F)(F)C(F)(F)C(F)(F)F`, for which the Potency result is “inactive”.

Regarding `ClC(Cl)C(Cl)(Cl)Cl`, the Potency entry was “inactive”.

Take `C[C@]12C/C(=C/O)C(=O)C[C@@H]1CC[C@@H]1[C@@H]2CC[C@@]2(C)[C@H]1CC[C@]2(C)O`: the Potency is 24.6 µM (active) and 26.6 µM (active).

`[Cl][Hg][c]1ccccc1`: the Potency was 1.09 µM (active).

For the molecule `C[N+]1(C)[C@@H]2CC[C@H]1CC(OC(=O)C(CO)c1ccccc1)C2` (some centres not stated), the Potency result is “inactive”.

As to `C=CC(=O)[O][Sn]([CH2]CCC)([CH2]CCC)[CH2]CCC`, the Potency was 0.864 µM (active).

In the case of `S=C=Nc1ccccc1`, the Potency entry is “inactive”.

Regarding `N#Cc1sc2c(=O)c3ccccc3c(=O)c=2sc1C#N`, the Potency was 30.6 µM (active).

Regarding `Cc1ccc([N+](=O)[O-])[c]2c1[O][Hg]2`, the Potency is 1.5 µM (active).

Consider `ClCBr`, for which the Potency entry was “inactive”.

Consider `O=S1OCC2C(CO1)C1(Cl)C(Cl)=C(Cl)C2(Cl)C1(Cl)Cl` (configuration not stated), for which the Potency was 48.6 µM (active) and 54.4 µM (active).

As for `COP(=O)(OC)Oc1ccc([N+](=O)[O-])cc1`, the Potency entry is “inactive”.

Source of the values: PubChem BioAssay (Tox21).
